From PubChem BioAssay
Active and inactive are the calls of the source.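 Rule for the calls, unless noted: active = inhibition above the screen-wide mean plus 3 SD, about 51%; inactive = the rest.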

Columns and labels:
[1] = reduced mouse 2C T cell binding to pMHC/ICAM-1 vesicles – MLPCN validation set, flow cytometry, LFA-1/ICAM-1 modulator project, pilot screen (AID 2523;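 active = response below a set limit, under 55% cells CD8-positive and vesicle-bound, and CD8 cells' 90th-percentile brightness under 279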;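 for vesicle binding response: mean PE anti-B7-1 fluorescence of CD8+ cells relative to row control; 100% = QL9-loaded vesicles with DMSO vehicle in the same plate row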); details: 2C mouse CD8+ T cells, at 7 µM, stronger effect = lower value; double positive events: measured here: CD8+/vesicle+ event percentage
[2] = target: Integrin beta-1 (Homo sapiens) + Integrin alpha-4 (Homo sapiens) (UniProt P13612+P05556); assay: alpha4beta1 integrin LIBS antibody binding reduction – U937 cells, HUTS-21 mAb, flow cytometry, validation set, VLA-4 allosteric modulator project, pilot screen (AID 2674;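 active = inhibition above 50%, about 3 SD of the validation set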;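 note: antibody binding induced by the VLA-4 ligand LDV present at three times its Kd; 0% = LDV ligand with antibody and no compound and 100% = antibody without LDV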); details: HUTS-21 LIBS mAb binding, at 6.7 µM, stronger effect = higher value, binding induced by LDV ligand
[3] = calorie-restriction mimetic ROS inhibitors, yeast – validation compound set, pilot screen (AID 2706;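 active = superoxide response below 65% of plate, a cut near 3 SD across the whole screen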;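 note: yeast exposed to compound for one week at 30 degrees C before staining; 100% = mean of all compound wells on the same plate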); details: S. cerevisiae aging, superoxide DHE fluorescence; at 10 µM, stronger effect = lower value
[4] = target: Beta-adrenergic receptor kinase 1 (Homo sapiens) (UniProt P25098); assay: GRK2 binders displacing RNA aptamer, biochemical, validation, human GRK2, bead flow cytometry (AID 488806;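 active = aptamer binding inhibition above 30%, about 3 SD of noise from non-fluorescent compounds; inactive = inhibition at or below 30%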); details: bead-bound GRK2, FAM-aptamer displacement, at 10 µM, stronger effect = higher value
[5] = target: AP-2 complex subunit beta (Homo sapiens) (UniProt P63010); assay: beta-arrestin/AP2 interaction blockers – biochemical, validation set, GST-AP2 beads, flow cytometry, pilot screen (AID 504541;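 active = inhibition above 54%, about 3 SD of non-fluorescent compounds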;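 note: AP2 carries R879A mutation and is captured from E. coli lysate; bead-bound FITC arrestin peptide fluorescence measuring arrestin peptide binding to AP2; 0% = DMSO wells and 100% = excess unlabeled arrestin peptide control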); details: FITC arrestin peptide, at 10 µM, stronger effect = higher value, AP2 beta2 appendage fragment, R879A mutant
[6] = cytosolic pH regulators acting via V-ATPase – S. cerevisiae, pHLuorin, HTS validation (AID 504600; in the data active = response above about 15%;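 note: plate controls were DMSO for no effect and reference compound for full effect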); details: V-ATPase proton transport, at 10 µM, stronger effect = higher value
[7] = test system: anti-desmoglein-3 scFv antibody binding to human DSG3; assay: blockers of pathogenic pemphigus antibody–desmoglein-3 binding – biochemical, validation compound set, bead-based, flow cytometry, pilot screen (AID 588368;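 active = binding below the plate cutoff, the plate median minus 3 SD, with a reading above zero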;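 note: signal is the median channel fluorescence of bead-bound GFP antibody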); details: Protein G beads, DSG3-Fc, scFv-GFP binding, at 10 µM, stronger effect = lower value
[8] = Nile Red efflux blockade in pump-expressing yeast – validation compound set, multiplex, phenotypic, pilot screen (AID 588506;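 active = efflux inhibition above 0.42, the validation set average plus 4 SD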;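 note: Nile Red retained in cells so higher fluorescence means more efflux inhibition; 0 = negative control wells and 1 = enniatin B 25 µM full block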); details: S. cerevisiae pump-expressing triplex, Nile Red efflux flow cytometry; at 10 µM; stronger effect = higher value; the pumps come from Candida albicans
[9] = target: ATP-binding cassette sub-family B member 6 (Homo sapiens) (UniProt Q9NP58); assay: blockers of ABCB6-driven porphyrin uptake – K562-ABCB6 cells, flow cytometry, validation set, pilot screen (AID 588550); details: K562-ABCB6 porphyrin accumulation, 1 h, at 10 µM, stronger effect = higher value;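 note: 0% = DMSO wells and 100% = benzethonium chloride 70 µM positive control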
[10] = AML differentiation inducers, ER-HoxA9 marrow cells – cell-based, GFP/MAC1 double positive, flow cytometry, validation set, primary screen (AID 588685;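 active = differentiation response of at least 50%, scaled between solvent and reference control, from cells with both markers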;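 note: compound exposure lasts four days before antibody staining and flow analysis; 0% = DMSO wells and 100% = 5 µM fulvestrant positive control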); details: stronger effect = higher value, normalized: vehicle 0, fulvestrant 100

Chain of AP-2 complex subunit beta (Homo sapiens) (P63010 whole entry, looked up, the tested form may be a part, one chain of several): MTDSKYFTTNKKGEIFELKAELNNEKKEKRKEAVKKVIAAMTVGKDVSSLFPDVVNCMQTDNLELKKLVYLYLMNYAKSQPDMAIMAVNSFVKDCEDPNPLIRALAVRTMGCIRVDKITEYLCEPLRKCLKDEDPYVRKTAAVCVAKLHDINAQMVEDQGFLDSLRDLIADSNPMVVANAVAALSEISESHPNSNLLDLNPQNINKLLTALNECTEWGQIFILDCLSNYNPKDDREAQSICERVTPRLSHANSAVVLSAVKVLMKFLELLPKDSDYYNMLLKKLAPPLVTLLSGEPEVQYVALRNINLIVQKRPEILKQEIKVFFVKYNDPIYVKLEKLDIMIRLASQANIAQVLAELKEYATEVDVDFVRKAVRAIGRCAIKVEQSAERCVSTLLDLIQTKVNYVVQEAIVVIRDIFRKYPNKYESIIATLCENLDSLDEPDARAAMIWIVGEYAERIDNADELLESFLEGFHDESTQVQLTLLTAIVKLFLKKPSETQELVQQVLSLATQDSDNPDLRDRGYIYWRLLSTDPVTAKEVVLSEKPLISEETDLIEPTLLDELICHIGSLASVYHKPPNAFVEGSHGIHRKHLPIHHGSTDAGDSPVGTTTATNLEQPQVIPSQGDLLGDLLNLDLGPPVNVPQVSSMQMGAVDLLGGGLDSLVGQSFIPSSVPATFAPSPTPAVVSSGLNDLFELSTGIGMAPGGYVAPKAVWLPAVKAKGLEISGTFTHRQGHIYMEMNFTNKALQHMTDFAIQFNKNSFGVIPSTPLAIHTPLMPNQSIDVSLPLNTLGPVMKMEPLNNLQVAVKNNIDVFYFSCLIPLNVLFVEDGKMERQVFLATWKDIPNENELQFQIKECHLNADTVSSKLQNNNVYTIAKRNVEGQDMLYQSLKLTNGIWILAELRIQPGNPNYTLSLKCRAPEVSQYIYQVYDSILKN
Chain of Beta-adrenergic receptor kinase 1 (Homo sapiens) (P25098 whole entry, looked up): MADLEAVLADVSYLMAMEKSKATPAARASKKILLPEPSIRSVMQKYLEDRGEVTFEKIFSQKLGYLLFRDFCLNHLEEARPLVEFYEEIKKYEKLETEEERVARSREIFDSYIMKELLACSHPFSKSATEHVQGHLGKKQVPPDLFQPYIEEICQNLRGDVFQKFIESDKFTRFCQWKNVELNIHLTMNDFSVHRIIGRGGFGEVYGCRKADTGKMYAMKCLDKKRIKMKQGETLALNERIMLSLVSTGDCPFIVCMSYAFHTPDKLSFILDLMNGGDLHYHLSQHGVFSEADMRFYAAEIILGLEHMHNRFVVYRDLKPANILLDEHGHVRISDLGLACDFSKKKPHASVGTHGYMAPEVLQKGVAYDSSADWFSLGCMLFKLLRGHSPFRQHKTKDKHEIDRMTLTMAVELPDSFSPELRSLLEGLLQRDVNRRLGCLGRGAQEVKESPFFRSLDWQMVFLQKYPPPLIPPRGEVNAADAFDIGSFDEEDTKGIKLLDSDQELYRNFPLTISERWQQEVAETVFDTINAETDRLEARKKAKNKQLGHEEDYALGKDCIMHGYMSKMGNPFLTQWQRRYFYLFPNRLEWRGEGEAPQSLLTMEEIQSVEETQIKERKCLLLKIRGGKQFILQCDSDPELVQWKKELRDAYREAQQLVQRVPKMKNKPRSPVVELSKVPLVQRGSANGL
Chain of ATP-binding cassette sub-family B member 6 (Homo sapiens) (Q9NP58 whole entry, looked up): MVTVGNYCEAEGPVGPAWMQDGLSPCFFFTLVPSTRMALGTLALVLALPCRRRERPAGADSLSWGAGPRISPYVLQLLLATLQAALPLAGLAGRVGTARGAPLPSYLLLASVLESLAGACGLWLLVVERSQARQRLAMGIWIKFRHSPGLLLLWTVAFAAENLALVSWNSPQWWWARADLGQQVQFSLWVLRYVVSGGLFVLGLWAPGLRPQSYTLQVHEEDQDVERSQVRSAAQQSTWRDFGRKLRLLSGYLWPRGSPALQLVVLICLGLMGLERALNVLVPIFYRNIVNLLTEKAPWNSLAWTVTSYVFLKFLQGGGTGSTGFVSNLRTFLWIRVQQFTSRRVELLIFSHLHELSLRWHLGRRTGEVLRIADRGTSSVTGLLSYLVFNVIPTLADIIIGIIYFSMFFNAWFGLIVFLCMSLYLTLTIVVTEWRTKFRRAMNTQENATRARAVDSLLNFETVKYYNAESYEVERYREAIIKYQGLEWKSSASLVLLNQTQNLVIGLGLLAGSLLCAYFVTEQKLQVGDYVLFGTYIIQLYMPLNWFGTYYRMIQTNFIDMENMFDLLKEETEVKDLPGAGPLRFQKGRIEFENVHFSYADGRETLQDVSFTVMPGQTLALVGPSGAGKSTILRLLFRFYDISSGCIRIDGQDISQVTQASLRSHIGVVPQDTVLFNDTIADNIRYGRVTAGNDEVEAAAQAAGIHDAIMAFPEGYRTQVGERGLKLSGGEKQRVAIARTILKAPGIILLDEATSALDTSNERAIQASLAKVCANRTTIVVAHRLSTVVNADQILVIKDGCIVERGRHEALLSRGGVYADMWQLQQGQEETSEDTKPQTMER
Chain of Integrin beta-1 (Homo sapiens) + Integrin alpha-4 (Homo sapiens) (P05556 whole entry, looked up): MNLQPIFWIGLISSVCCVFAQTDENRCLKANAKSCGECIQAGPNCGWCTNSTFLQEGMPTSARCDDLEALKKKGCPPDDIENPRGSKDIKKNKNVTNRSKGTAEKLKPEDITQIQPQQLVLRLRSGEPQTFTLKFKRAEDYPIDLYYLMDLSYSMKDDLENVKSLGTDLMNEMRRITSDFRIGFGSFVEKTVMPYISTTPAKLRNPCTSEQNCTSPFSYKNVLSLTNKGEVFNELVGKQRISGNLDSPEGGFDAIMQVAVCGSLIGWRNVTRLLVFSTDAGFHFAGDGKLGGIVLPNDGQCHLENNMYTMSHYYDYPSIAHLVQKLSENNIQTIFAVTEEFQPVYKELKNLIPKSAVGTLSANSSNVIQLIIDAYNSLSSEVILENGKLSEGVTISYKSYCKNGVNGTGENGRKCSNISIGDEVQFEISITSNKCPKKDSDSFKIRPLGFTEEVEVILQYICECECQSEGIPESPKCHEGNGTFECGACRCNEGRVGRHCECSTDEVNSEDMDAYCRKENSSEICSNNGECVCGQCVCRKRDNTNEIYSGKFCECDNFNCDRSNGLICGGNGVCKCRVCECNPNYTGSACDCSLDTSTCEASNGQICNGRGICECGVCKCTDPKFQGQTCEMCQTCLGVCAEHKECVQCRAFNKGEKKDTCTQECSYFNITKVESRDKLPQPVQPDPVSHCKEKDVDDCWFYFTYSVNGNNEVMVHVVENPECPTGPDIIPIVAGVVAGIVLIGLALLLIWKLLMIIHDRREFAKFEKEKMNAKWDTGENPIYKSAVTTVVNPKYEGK
Chain of Integrin beta-1 (Homo sapiens) + Integrin alpha-4 (Homo sapiens) (P13612 whole entry, looked up): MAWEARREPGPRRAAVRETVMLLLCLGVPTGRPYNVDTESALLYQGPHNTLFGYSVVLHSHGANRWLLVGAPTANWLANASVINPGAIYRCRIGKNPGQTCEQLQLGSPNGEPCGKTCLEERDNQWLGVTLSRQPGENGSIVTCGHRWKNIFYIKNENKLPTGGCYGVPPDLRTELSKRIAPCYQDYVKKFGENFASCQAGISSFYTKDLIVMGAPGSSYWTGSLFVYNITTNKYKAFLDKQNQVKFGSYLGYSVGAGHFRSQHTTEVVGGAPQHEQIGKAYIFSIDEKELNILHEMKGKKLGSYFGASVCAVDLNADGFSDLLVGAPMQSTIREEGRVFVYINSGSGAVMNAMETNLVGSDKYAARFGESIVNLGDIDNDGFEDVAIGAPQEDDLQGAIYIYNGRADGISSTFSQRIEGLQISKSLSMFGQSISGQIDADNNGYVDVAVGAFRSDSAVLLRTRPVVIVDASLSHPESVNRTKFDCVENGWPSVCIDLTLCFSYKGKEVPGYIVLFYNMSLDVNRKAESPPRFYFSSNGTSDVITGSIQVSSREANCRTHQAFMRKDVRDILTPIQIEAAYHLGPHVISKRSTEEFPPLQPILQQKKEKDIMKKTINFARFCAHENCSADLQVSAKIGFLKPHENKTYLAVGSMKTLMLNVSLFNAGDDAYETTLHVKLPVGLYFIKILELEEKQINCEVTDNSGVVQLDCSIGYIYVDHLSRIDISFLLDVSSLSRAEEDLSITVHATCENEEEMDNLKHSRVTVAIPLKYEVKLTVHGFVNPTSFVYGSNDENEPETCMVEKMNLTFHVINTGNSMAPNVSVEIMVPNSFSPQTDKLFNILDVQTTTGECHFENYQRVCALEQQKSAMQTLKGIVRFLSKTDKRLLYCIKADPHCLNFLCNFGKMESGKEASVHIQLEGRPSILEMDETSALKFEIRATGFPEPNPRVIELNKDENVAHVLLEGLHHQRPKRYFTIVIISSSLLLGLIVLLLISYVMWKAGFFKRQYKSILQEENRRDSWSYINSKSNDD

Row | SMILES | double positive events [1] [%] | vesicle binding response [1] | inhibition [2] | superoxide response (% of plate) [3] | aptamer binding inhibition [4] | inhibition [5] | response [6] | binding (% of control) [7] | efflux inhibition (fraction of control) [8] | inhibition [9] | differentiation response [10]
1 | CCCCC[C@H](O)/C=C/[C@@H]1[C@@H](CCCCCCC(=O)O)[C@@H](O)C[C@H]1O | 55.5 | 114% (inactive) | 5.36% (inactive) | 104% (inactive) | 2% (inactive) | -0.39% (inactive) | 1.43% (inactive) | 99.8% (inactive) | 0.29 (inactive) | 9% (inactive) | -26% (inactive)
2 | Cc1c(OCC(=O)NC(Cc2c[nH]c3ccc(O)cc23)C(=O)O)ccc2c3c(c(=O)oc12)CCC3 (stereo not given) | 51.4 | 218% (inactive) | 6.29% (inactive) | 87.9% (inactive) | 3% (inactive) | 3.65% (inactive) | 6.27% (inactive) | 101% (inactive) | -0.5 (inactive) | 11% (inactive) | -22.8% (inactive)
3 | COc1ccc2[nH]c(C)c(CN3CCC(C)CC3)c(=O)c2c1 | 50.2 | 154% (inactive) | -14.2% (inactive) | 100% (inactive) | 2% (inactive) | -1.75% (inactive) | 4.29% (inactive) | 98.5% (inactive) | 0.1 (inactive) | 2% (inactive) | -5.05% (inactive)
4 | COc1ccc(-c2coc3cc(OC(=O)N4CCOCC4)ccc3c2=O)cc1 | 62.6 | 185% (inactive) | -9.57% (inactive) | 105% (inactive) | -3% (inactive) | -9.14% (inactive) | 4.61% (inactive) | 109% (inactive) | -0.16 (inactive) | 10% (inactive) | 19.2% (inactive)
5 | O=C(O)CCn1c(=S)n(CCC(=O)O)c2ccccc21 | 53.4 | 162% (inactive) | 8.15% (inactive) | 112% (inactive) | 4% (inactive) | 4.52% (inactive) | -0.83% (inactive) | 101% (inactive) | -0.05 (inactive) | 5% (inactive) | -6.66% (inactive)
6 | O=Cc1ccc(N2CCCCC2)cc1 | 54.6 | 201% (inactive) | 10.9% (inactive) | 106% (inactive) | 3% (inactive) | -10.3% (inactive) | 1.25% (inactive) | 101% (inactive) | -0.05 (inactive) | 4% (inactive) | -3.43% (inactive)
7 | CNS(=O)(=O)c1ccc(C)cc1 | 56.5 | 148% (inactive) | 6.29% (inactive) | 99.3% (inactive) | 2% (inactive) | -8.71% (inactive) | 17.1% (active) | 93.9% (inactive) | 0.1 (inactive) | 8% (inactive) | -0.2% (inactive)
8 | COc1ccc(C2CNC(=O)C2)cc1OC1CCCC1 (stereo not given) | 53.3 | 151% (inactive) | -8.64% (inactive) | 104% (inactive) | -6% (inactive) | 23.8% (inactive) | -25.8% (inactive) | 105% (inactive) | -0.12 (inactive) | 7% (inactive) | -3.43% (inactive)
9 | Cc1ccc(OCCSc2ncccn2)c(C)c1 | 49.1 | 186% (inactive) | 3.49% (inactive) | 114% (inactive) | 1% (inactive) | -11.2% (inactive) | 12.3% (inactive) | 98% (inactive) | 0.14 (inactive) | 10% (inactive) | -13.1% (inactive)
10 | COc1ccc(CNC(=O)c2cc3c(=O)n4ccccc4nc3n(Cc3cccnc3)c2=N)cc1 | 60.5 | 131% (inactive) | -2.11% (inactive) | 92.2% (inactive) | -6% (inactive) | -0.26% (inactive) | 3.99% (inactive) | 112% (inactive) | 0.22 (inactive) | 4% (inactive) | -9.89% (inactive)
